# Experimental data taken from PubChem BioAssay (NCI).
# Values joined by “and” are separate entries in the source; they are usually repeats but may differ in a detail not shown here. Identical values can stand only once. The panel holds about 79,000 compounds, 15% with a hit somewhere; the sample as a whole holds those more often. Some structures have more than one record in an assay (separate samples or runs), and their calls can disagree. Active and inactive are the calls of the source. Cut-off read from the data, not from the text of the source: active = growth inhibition above about 70%; inactive = the rest.
# Columns and labels:
# [1] = NCI Yeast Anticancer Drug Screen. Data for the wt1 strain (AID 149);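 note: 0% = growth of vehicle-treated wt1 cultures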; conditions: S. cerevisiae wt1 strain (SPY 50644) growth inhibition, stronger effect = higher value
# Summary of the method: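 Yeast wt1 strain exposed to compounds; growth inhibition measured relative to vehicle-treated controls.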
# [2] = NCI Yeast Anticancer Drug Screen. Data for the rad50EPP+ strain (AID 151);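 note: 0% = growth of vehicle-treated control cultures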; conditions: S. cerevisiae rad50 mutant strain, stronger effect = higher value
# Summary of the method: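 Yeast strain carrying rad50 alteration (rad50EPP+) exposed to compounds; growth inhibition measured relative to vehicle-treated controls.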
# [3] = NCI Yeast Anticancer Drug Screen. Data for the rad50 strain (AID 155);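 note: 0% = growth of vehicle-only cultures of the same strain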; conditions: S. cerevisiae rad50 strain growth inhibition, stronger effect = higher value
# Summary of the method: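 Yeast carrying a defined DNA repair defect were exposed to test compounds, and growth was compared with vehicle-treated controls to give percent inhibition.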
# [4] = NCI Yeast Anticancer Drug Screen. Data for the mec2-1 strain (AID 157); conditions: S. cerevisiae mec2-1 strain, stronger effect = higher value
# Summary of the method: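 mec2-1 yeast strain, carrying an alteration in DNA damage repair or cell cycle control, was exposed to compounds; growth inhibition was measured relative to vehicle-treated controls.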
# [5] = NCI Yeast Anticancer Drug Screen. Data for the rad14 strain (AID 159);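 note: 0% = growth of vehicle-treated control cultures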; conditions: S. cerevisiae rad14 strain growth inhibition, stronger effect = higher value
# Summary of the method: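 Yeast cells carrying a defined DNA-repair defect were exposed to compounds, and growth inhibition was calculated relative to vehicle-treated control cultures.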
# [6] = NCI Yeast Anticancer Drug Screen. Data for the sgs1 mgt1 strain (AID 161);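 note: 0% = growth of cultures given vehicle only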; conditions: S. cerevisiae sgs1 mgt1 strain, stronger effect = higher value
# Summary of the method: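 Growth of a repair-deficient yeast mutant was monitored after compound treatment and expressed as inhibition relative to vehicle-treated cultures.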
# [7] = NCI Yeast Anticancer Drug Screen. Data for the CLN2oe strain (AID 163);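 note: 0% = growth of vehicle-only control cultures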; conditions: S. cerevisiae CLN2oe strain, stronger effect = higher value
# Summary of the method: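 Yeast cells carrying a defined cell-cycle control alteration were exposed to test compounds. Growth inhibition was scored against vehicle-treated control cultures.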
# [8] = NCI Yeast Anticancer Drug Screen. Data for the cln2 rad14 strain (AID 165);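 note: 0% = growth equal to vehicle treated cultures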; conditions: S. cerevisiae cln2 rad14 strain, stronger effect = higher value
# Summary of the method: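 Yeast carrying cln2 and rad14 alterations (cell cycle control and DNA damage repair) were exposed to compounds. Growth inhibition was measured against vehicle-treated controls.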
# [9] = NCI Yeast Anticancer Drug Screen. Data for the bub3 strain (AID 167); conditions: S. cerevisiae bub3 mutant strain, stronger effect = higher value
# Summary of the method: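 Compounds were applied to a genetically altered yeast strain carrying a cell-cycle control defect. Growth inhibition was scored against vehicle-treated controls.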
# [10] = NCI Yeast Anticancer Drug Screen. Data for the wt2 strain (AID 169);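 note: 0% = growth of vehicle-treated yeast cultures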; conditions: S. cerevisiae wt2 strain growth inhibition, stronger effect = higher value
# Summary of the method: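 Yeast cells were exposed to test compounds, and growth inhibition was measured relative to vehicle-treated controls.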
# [11] = NCI Yeast Anticancer Drug Screen. Data for the mlh1 strain (AID 171);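 note: 0% = growth of vehicle-treated control cultures of the same strain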; conditions: S. cerevisiae mlh1 strain growth inhibition, stronger effect = higher value
# Summary of the method: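 Yeast carrying a defined genetic alteration in DNA damage repair or cell cycle control were exposed to test compounds. Growth inhibition was measured relative to vehicle-treated controls.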
# [12] = NCI Yeast Anticancer Drug Screen. Data for the sgs1 strain (AID 173);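 note: 0% = growth of vehicle-only control cultures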; conditions: S. cerevisiae sgs1 mutant, stronger effect = higher value
# Summary of the method: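 Yeast mutant strains carrying defined defects in DNA damage repair or cell cycle control were exposed to test compounds. Growth inhibition was scored against vehicle-treated controls.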
# [13] = NCI Yeast Anticancer Drug Screen. Data for the mlh1 rad18 strain (AID 175); conditions: S. cerevisiae mlh1 rad18 strain growth inhibition, stronger effect = higher value
# Summary of the method: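 Growth inhibition of the yeast strain was measured after compound exposure and expressed relative to vehicle-treated controls. The strain carries defined defects in DNA damage repair.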
# [14] = NCI Yeast Anticancer Drug Screen. Data for the rad18 strain (AID 177); conditions: S. cerevisiae rad18 mutant growth inhibition, stronger effect = higher value
# Summary of the method: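 Yeast carrying a defined DNA damage repair alteration were exposed to compounds. Growth inhibition was expressed relative to vehicle-treated controls.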
# [15] = at 5.0 µM (retest, dose inferred, filed as 0.5)
# [16] = at 50.0 µM (retest, dose inferred, filed as 5.0)
smiles,measurement,setting,value
CN(C)c1ccc(C(c2ccc(Cl)cc2)c2ccc(N(C)C)cc2)cc1,growth inhibition,[1]; at 1.2 µM,0% (inactive)
same,growth inhibition,[1]; at 3.7 µM,53% (inactive)
same,growth inhibition,[1]; at 11.0 µM,28% (inactive)
same,growth inhibition,[1]; at 33.0 µM,73% (active)
same,growth inhibition,[1]; at 100.0 µM,86% (active)
same,growth inhibition,[2]; at 1.2 µM,3% (inactive)
same,growth inhibition,[2]; at 3.7 µM,10% (inactive)
same,growth inhibition,[2]; at 11.0 µM,6% (inactive)
same,growth inhibition,[2]; at 33.0 µM,-2% (inactive)
same,growth inhibition,[2]; at 100.0 µM,14% (inactive)
same,growth inhibition,[3]; at 1.2 µM,64% (inactive)
same,growth inhibition,[3]; at 3.7 µM,97% (active)
same,growth inhibition,[3]; [15],91% (active) and 98% (active)
same,growth inhibition,[3]; at 11.0 µM,96% (active)
same,growth inhibition,[3]; at 33.0 µM,89% (active)
same,growth inhibition,[3]; [16],94% (active) and 99% (active)
same,growth inhibition,[3]; at 50.0 µM,95.7% (active) and 94.5% (active)
same,growth inhibition,[3]; at 100.0 µM,79% (active)
same,growth inhibition,[4]; at 1.2 µM,31% (inactive)
same,growth inhibition,[4]; at 3.7 µM,98% (active)
same,growth inhibition,[4]; [15],90% (active) and 99% (active)
same,growth inhibition,[4]; at 11.0 µM,97% (active)
same,growth inhibition,[4]; at 33.0 µM,93% (active)
same,growth inhibition,[4]; [16],93% (active) and 100% (active)
same,growth inhibition,[4]; at 50.0 µM,95% (active) and 94.3% (active)
same,growth inhibition,[4]; at 100.0 µM,86% (active)
same,growth inhibition,[5]; at 1.2 µM,82% (active)
same,growth inhibition,[5]; at 3.7 µM,98% (active)
same,growth inhibition,[5]; at 11.0 µM,98% (active)
same,growth inhibition,[5]; at 33.0 µM,94% (active)
same,growth inhibition,[5]; at 100.0 µM,84% (active)
same,growth inhibition,[6]; [15],98% (active)
same,growth inhibition,[6]; [16],94% (active) and 99% (active)
same,growth inhibition,[6]; at 50.0 µM,94.1% (active) and 95.3% (active)
same,growth inhibition,[7]; at 1.2 µM,-14% (inactive)
same,growth inhibition,[7]; at 3.7 µM,26% (inactive)
same,growth inhibition,[7]; at 11.0 µM,26% (inactive)
same,growth inhibition,[7]; at 33.0 µM,87% (active)
same,growth inhibition,[7]; at 100.0 µM,78% (active)
same,growth inhibition,[8]; [15],-52% (inactive) and 97% (active)
same,growth inhibition,[8]; [16],74% (active) and 99% (active)
same,growth inhibition,[8]; at 50.0 µM,77.9% (active) and 89.7% (active)
same,growth inhibition,[9]; at 1.2 µM,80% (active)
same,growth inhibition,[9]; at 3.7 µM,98% (active)
same,growth inhibition,[9]; [15],93% (active) and 99% (active)
same,growth inhibition,[9]; at 11.0 µM,97% (active)
same,growth inhibition,[9]; at 33.0 µM,93% (active)
same,growth inhibition,[9]; [16],91% (active) and 99% (active)
same,growth inhibition,[9]; at 50.0 µM,94.4% (active) and 91.3% (active)
same,growth inhibition,[9]; at 100.0 µM,80% (active)
same,growth inhibition,[10]; at 1.2 µM,-2% (inactive)
same,growth inhibition,[10]; at 3.7 µM,13% (inactive)
same,growth inhibition,[10]; at 11.0 µM,17% (inactive)
same,growth inhibition,[10]; at 33.0 µM,86% (active)
same,growth inhibition,[10]; at 100.0 µM,85% (active)
same,growth inhibition,[11]; at 1.2 µM,9% (inactive)
same,growth inhibition,[11]; at 3.7 µM,87% (active)
same,growth inhibition,[11]; at 11.0 µM,73% (active)
same,growth inhibition,[11]; at 33.0 µM,92% (active)
same,growth inhibition,[11]; at 100.0 µM,86% (active)
same,growth inhibition,[12]; at 1.2 µM,24% (inactive)
same,growth inhibition,[12]; at 3.7 µM,91% (active)
same,growth inhibition,[12]; at 11.0 µM,83% (active)
same,growth inhibition,[12]; at 33.0 µM,93% (active)
same,growth inhibition,[12]; at 100.0 µM,85% (active)
same,growth inhibition,[13]; [15],96% (active) and 98% (active)
same,growth inhibition,[13]; [16],90% (active) and 99% (active)
same,growth inhibition,[13]; at 50.0 µM,93.4% (active) and 92.8% (active)
same,growth inhibition,[14]; at 1.2 µM,94% (active)
same,growth inhibition,[14]; at 3.7 µM,98% (active)
same,growth inhibition,[14]; at 11.0 µM,97% (active)
same,growth inhibition,[14]; at 33.0 µM,90% (active)
same,growth inhibition,[14]; at 100.0 µM,83% (active)
